An excerpt weighted towards active compounds, which were near 4.9% of everything screened.
USP10 inh: inhibitors of human USP10 deubiquitinase; purified USP10, Ub-rhodamine fluorescence, 60 min; inhibition, % at 20 µM; 47,000 tested, 1.1% active; AID 1645856
UCHL1 block: inhibitors of human UCHL1 deubiquitinase; P09936; purified UCHL1, Ub-rhodamine cleavage fluorescence; inhibition, % at 20 µM; 47,000 tested, 0.2% active
USP8 block: blocks human USP8 ubiquitin-rhodamine cleavage; 47,000 tested, 4.2% active; inhibition, % at 20 µM; purified USP8, Ub-rhodamine cleavage fluorescence, 30 min; AID 1645853; P40818
OTUD3 inh: inhibitors of human OTUD3 deubiquitinase; Q5T2D3; purified OTUD3, Ub-rhodamine fluorescence, 2 h; inhibition, % at 25 µM; 47,000 tested, 0.7% active; AID 1645858
USP7 block: inhibitors of human USP7 deubiquitinase; Q93009; purified USP7, Ub-rhodamine cleavage fluorescence; inhibition, % at 20 µM; 47,000 tested, 0.3% active; AID 1645854
* hit, by the source's call. Cut-off read from the data, not from the text of the source: active = inhibition above about 30%; inactive = the rest.

SMILES | USP10 inh | UCHL1 block | USP8 block | OTUD3 inh | USP7 block
CS(=O)(=O)N1CCN(Cc2ccc(=O)n(CC3CC3)c2)CC1 | -2 | 3 | 48* | -3 | 0
COc1ccc(Cl)cc1NC(=O)CSc1ncnc2nc[nH]c12 | 47* | 6 | 74* | -1 | 22
CCC(C(=O)NCc1ccncc1)N(c1cccc(Cl)c1)S(C)(=O)=O (stereo not drawn) | 3 | 3 | -6 | 32* | -13
COc1ccc(-c2cc(C(=O)NCCc3ccc(S(N)(=O)=O)cc3)c3ccccc3n2)cc1 | 29 | 0 | 53* | -19 | 13
COc1ccc(C2=Nc3ccccc3SC(c3ccccc3)C2)cc1 (stereo not drawn) | 6 | 5 | 41* | 3 | 1
O=C(NC1(c2ccc(F)cc2)CCCC1)c1cncnc1 | -1 | 0 | 8 | 10 | 1
CCN1CCC2(CC1)N=C(c1ccc3c(c1)OCO3)CC(c1ccccc1O)N2 (stereo not drawn) | 0 | -2 | 34* | -3 | -1
Cc1cc(CSc2ncccc2C(=O)Nc2ccnn2Cc2cccnc2)no1 | -1 | 2 | -23 | 81* | 4
CC(NC(=O)c1cc2c(=O)n(C)ccc2n1C)c1ccccc1 (stereo not drawn) | 3 | 3 | 45* | 7 | 3
CC(C)Nc1ncnc2c1c(C(=O)N1CCOCC1)c1ccccn12 | -9 | -6 | 17 | -16 | -9
CCOc1cc(C2Nc3ccccc3C(=O)N2c2ccc3c(c2)OCO3)ccc1O (stereo not drawn) | 2 | 5 | 31* | 2 | -2
O=C(Oc1coc(CSc2ncccn2)cc1=O)c1ccccc1Cl | 2 | 0 | -2 | -1 | -18
COc1ccccc1CN1CC(O)=C(c2nc3ccccc3s2)C1=N | -5 | -4 | -4 | -20 | -3
CCOC(=O)c1ccc(Oc2sccc2[N+](=O)[O-])cc1 | 4 | 0 | -126 | 13 | 85*
O=C(c1cc(-c2cccnc2)n[nH]1)N1CCN(C(=O)c2cccc3[nH]ccc23)CC1 | 1 | 1 | -238 | 5 | 2
CC(=O)Nc1cccc(C(=O)N(Cc2ccco2)C2(C(=O)Nc3c(C)cccc3C)CCCCC2)c1 | -5 | 2 | -6 | -10 | -2
C[C@H](NC(=O)[C@H](Cc1ccccc1)NC(=O)[C@H](Cc1ccccc1)n1c(=O)[nH]c2ccccc2c1=O)C(=O)O | 0 | 3 | -34 | 3 | 3
Cc1ccc(NC(=O)Cc2nnc3c(-c4nc(C5CC5)no4)cccn23)c(C)c1 | 8 | 9 | 65* | -13 | 7
CCOC(=O)c1cccc(N=Cc2sc(O)c3ccccc23)c1 | -6 | -152 | -243 | -172 | -137
CCc1ccccc1NC(=O)Cn1c(SCc2ccc(F)cc2)nc2cccnc21 | 36* | 2 | 70* | 27 | 22
NS(=O)(=O)c1cccc(NC(=O)CSc2nnc(-c3c[nH]c4ccccc34)n2CC2CCCO2)c1 (stereo not drawn) | 0 | -3 | -11 | -23 | -9
Cc1ccccc1C(CC(=O)Nc1ccc2c(c1)OCO2)n1cccc1 (stereo not drawn) | 8 | 7 | 9 | 8 | 4
Cn1ccc2c(cc(C(=O)NC3CCCCCC3)n2C)c1=O | 3 | -1 | -130 | 0 | 0
O=C(Cn1c(=O)[nH]c2ccccc2c1=O)NCc1ccccc1Cl | 14 | 6 | 55* | 9 | 16
CCCN1CCN(C(=O)CN2Cc3ccccc3C2=O)CC1 | 0 | 2 | -1 | 12 | 9
SMILES | USP10 inh | UCHL1 block | USP8 block | OTUD3 inh | USP7 block
Oc1sc(C=Nc2ccc(F)cc2)c2ccccc12 | 0 | 3 | 68* | -1 | -18
COc1ccc(-c2nc(-c3cn(-c4ccccc4)nn3)no2)c(OC)c1 | 20 | 2 | 38* | 35* | 5
O=C(NCc1ccc(F)cc1)C1CCN(c2cnc(N3CCCCC3)nc2)CC1 | -3 | 1 | 15 | 6 | 2
COc1ccc(CNC(=O)c2nc(-c3cn(-c4ccccc4)nc3C)no2)cc1 | 10 | 2 | 9 | 8 | -26
O=C1c2cccc(O)c2C(=O)c2c(O)cccc21 | -7 | -26 | -172 | -98 | -83
COc1ccc(Cl)cc1NC(=O)Cn1c(=O)n(CCC(=O)N2CCc3ccccc3C2)c(=O)c2ccccc21 | 5 | 6 | 34* | 16 | 2
COc1ccc(/C=C/C(=O)Nc2c3c(nc4c2CCC4)CCCC3)cc1 | -1 | 2 | 3 | 8 | 7
O=C(c1cc(C2CC2)[nH]n1)N1CCN(Cc2ccccc2)CC1 | 3 | 5 | -12 | 20 | 4
CC/C=C\C/C=C\C/C=C\CCCCCCCC(=O)O | 54* | 35* | 39* | 73* | 41*
CC(=O)Nc1cc(NC(=O)CSc2nnc(-c3ccco3)c(-c3ccco3)n2)ccc1C | -3 | 16 | 73* | 14 | -81
Cc1ccc(NC(=O)CCc2ccc(S(=O)(=O)N3CCOCC3)cc2)c(O)c1 | -2 | -2 | 47* | -11 | -2
COc1ccc(-n2nc3c(c2NC(=O)c2cccs2)CS(=O)(=O)C3)cc1 | 0 | 3 | 5 | 2 | -2
CCOc1ccc2c(c1)c(=O)c(C(=O)c1ccc(C)cc1)cn2CC(=O)Nc1ccc(C)cc1 | 62* | 24 | 95* | 7 | 60*
CC(=O)Nc1ccc(C(=O)/C=C2\NCCc3cc4c(cc32)OCCCO4)cc1 | -6 | -3 | 44* | -67 | -11
COc1ccc(Nc2nnc(Cc3ccc(Cl)cc3)c(=O)[nH]2)cc1 | 39* | 0 | 92* | 3 | 28
COC(=O)c1ccccc1NC(=O)CSc1nnc(CNc2ccc(F)cc2)n1CC1CCCO1 (stereo not drawn) | 9 | 6 | 96* | 10 | -4
CCOC(=O)N1CCN(S(=O)(=O)c2ccc(C(=O)Nc3ccc(S(N)(=O)=O)cc3)cc2)CC1 | 4 | 0 | 9 | -7 | -1
COc1ccc(CC(=O)Nc2cc(F)c3nc(N4CCOCC4)ccc3c2)cc1 | 3 | -3 | 49* | -6 | 1
O=C(c1ccccc1)N1CCCC1c1cnc(-c2ncc[nH]2)cn1 (stereo not drawn) | -17 | -8 | -36 | -17 | -2
CC(C)c1ccc(NC(=O)COC(=O)c2ccc3[nH]c4c(c3c2)CCCC4)cc1 | 4 | 1 | 17 | 3 | 7
COc1ccc(-c2cc3nc(Nc4cc(OC)c(OC)c(OC)c4)ccn3n2)cc1 | -11 | -6 | 14 | -6 | 0
O=[N+]([O-])c1ccc2nc(CSc3nc4ccccc4[nH]3)[nH]c2c1 | -8 | -4 | 15 | -3 | -15
COc1ccccc1[C@]12C[C@H]1CN(C(=O)Nc1ccncc1)c1cccnc1C2=O | 0 | -2 | -10 | 13 | 1
